# Screens deposited in PubChem BioAssay by National Center for Advancing Translational Sciences (NCATS).
# VDR inhibitor – inhibitors of human vitamin D receptor; AID 504847; actives 0.93% (n = 400,000); P11473; VDR-SRC2-3 peptide fluorescence polarization, 2 h; Potency, µM, inactives show max response, negative = inhibition, actives largely listed as inhibitors; also: potency is read from the fitted curve at half-maximal effect
#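 FP read-out; VDR + SRC2-3 coactivator peptide; 23 nl compound by pintool; 2 h RT incubation; reagents held at 4 deg C, protected from light.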
# Coupling enz – counter-screen for Giardia aldolase inhibitors: coupling enzyme system; activity change, negative = inhibition, % at 58.2 µM, hits read low; coupling enzyme system counterscreen, AmpLite Red fluorescence; actives 0.67% (n = 290,000); in the data active = activity change below about -30%
#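 Compounds tested against the coupling enzymes alone at 57.5 uM final; readout was AmpLite Red fluorescence (525/598 nm) after 20 min at RT.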
# USP1-UAF1 inh – inhibitors of human USP1/UAF1 deubiquitinase. O94782. recombinant USP1/UAF1, Ub-Rhodamine cleavage fluorescence. Potency, µM (highest dose often 57.1 µM), without a hit: at the highest dose activity change, negative = inhibition, hits mostly inhibitors. actives 0.23% (n = 390,000). AID 743255; also: potency is read from the fitted curve at half-maximal effect; nearly all actives have a fitted effect of over 60% in size
#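 1 nM enzyme complex + cpd, 15 min RT; start with Ub-Rho 150nM final; kinetic fluorescence ex 480/em 540, 6 reads q60 s. Buffer 50mM HEPES pH 7.8, 0.5mM EDTA, 0.1 mg/ml BSA, 1mM TCEP, 0.01% Tween-20.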
# GALK inhibitor – inhibitors of human galactokinase. P51570. Purified GALK, Kinase-Glo residual ATP luminescence. Potency, µM (highest dose often 57.5 µM), for inactives: at the top dose activity change, negative = inhibition, hits mostly inhibitors. actives 0.007% (n = 270,000). AID 1868; also: potency is read from the fitted curve at half-maximal effect
#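 The enzyme phosphorylates galactose (100 uM) using ATP (35 uM); inhibition is detected as higher residual ATP, quantified by bioluminescence after 1 h reaction at room temperature, pH 8.0.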
# PLK1 PBD block – inhibitors of human PLK1 polo-box domain binding; Potency, µM, for inactives: max response, negative = inhibition, usual class: inhibitors; actives 2.8% (n = 360,000); Plk1 PBD binding of FITC phosphopeptide, fluorescence polarization; AID 720504; P53350; also: potency is read from the fitted curve at half-maximal effect; series mostly up to about 57 µM; nearly all actives have a fitted effect of over 65% in size
# USP2a block – inhibitors of human ubiquitin-specific protease USP2a; USP2 core, Ub-CHOP2 coupled fluorogenic reporter, 485/531; O75604; AID 463254; actives 0.01% (n = 330,000); Potency, µM (doses to about 38.3 µM), for the others: top-dose activity change, negative = inhibition, actives largely listed as inhibitors;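 also: potency is read from the fitted curve at half-maximal effect; plate controls were DMSO wells for no effect and full inhibition by NEM control for full effect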
# Target sequence (O75604 whole entry, looked up): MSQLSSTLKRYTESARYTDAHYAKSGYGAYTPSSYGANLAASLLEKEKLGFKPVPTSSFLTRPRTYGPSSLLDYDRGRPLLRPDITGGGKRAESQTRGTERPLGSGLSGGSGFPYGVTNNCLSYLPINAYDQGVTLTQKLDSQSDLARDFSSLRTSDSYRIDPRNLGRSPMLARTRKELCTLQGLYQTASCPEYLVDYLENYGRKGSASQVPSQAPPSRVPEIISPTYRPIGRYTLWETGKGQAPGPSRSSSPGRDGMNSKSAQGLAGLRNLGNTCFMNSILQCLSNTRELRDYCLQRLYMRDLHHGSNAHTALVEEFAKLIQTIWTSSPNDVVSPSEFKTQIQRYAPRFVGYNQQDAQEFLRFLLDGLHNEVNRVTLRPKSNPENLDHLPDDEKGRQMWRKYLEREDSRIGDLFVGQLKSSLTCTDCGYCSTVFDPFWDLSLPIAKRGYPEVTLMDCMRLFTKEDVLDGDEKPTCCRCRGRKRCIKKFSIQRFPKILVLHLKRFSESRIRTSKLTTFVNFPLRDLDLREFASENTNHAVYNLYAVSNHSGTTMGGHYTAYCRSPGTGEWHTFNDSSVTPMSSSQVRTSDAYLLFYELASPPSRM
#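 Deubiquitinase activity read as fluorescence (485/531 nm) after Ub-CHOP2 cleavage activates the enterokinase reporter on its substrate; USP2 core 10nM, Ub-CHOP2 and substrate 25nM each, 30min compound preincubation then 60min RT; data normalized to NEM, curves fitted.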
# * marks the source's active call; other numbers are inactive results; u = inconclusive; x = no result given. A selection: hits, their analogues and other compounds. The true share with any hit is near 3.2%. Unless noted, calls follow the shape of the dose curve; as a rule, active = well fitted curve in the direction sought with a large enough effect; inconclusive = small, poorly fitted or top-dose-only effect, or another doubt; inactive = no such curve, though single readings can be large; an effect the other way counts as inactive or inconclusive. Unless noted, % is scaled to controls: 0 for no effect and ±100 for the full control effect.
SMILES,VDR inhibitor,Coupling enz,USP1-UAF1 inh,GALK inhibitor,PLK1 PBD block,USP2a block
O=C(O)c1ccc(-c2ccccc2)[nH]c1=O,u,5.2,-23.6%,-1.3%,23.8µM*,-2.8%
Cc1ccc(CS(=O)(=O)c2ncc(Cl)c(C(=O)Nc3ccc(OC(F)F)cc3)n2)cc1,u,x,-15.1%,2.4%,21.2µM*,-6.2%
O=C(Nc1cc(S(=O)(=O)N2CCCCC2)ccc1O)c1ccccc1NS(=O)(=O)c1ccc(F)cc1,2.3%,5.5,-3.1%,-2.2%,26.7µM*,-1.7%
CCOc1ccc2nc(NC(=O)CSc3nc(-c4ccccc4)c(C#N)c(=O)[nH]3)sc2c1,-5.0%,15.3,u,-25.1%,21.2µM*,2.8%
Cn1c2nc(=O)n(-c3ccccc3)c(=O)c-2nc2c1CCCC2,x,x,14.1µM*,x,u,x
Cc1cc(C)c2nc(-c3ccccn3)cc(C(=O)Nc3ccc(S(=O)(=O)Nc4onc(C)c4C)cc3)c2c1,-7.2%,1.2,-22.4%,-5.7%,6.7µM*,-0.7%
CCOc1cc(C(N)=O)cc(Cl)c1OCC,-19.4%,-0.8,-7.9%,-0.3%,21.2µM*,0.2%
CCN(CC)C(=O)c1cn(CCC#N)nc1-c1ccc2c(c1)OCCO2,-13.8%,0.0,-21.5%,0.5%,-6.9%,2.8%
COc1ccc(C(=O)/C(=C/c2cccs2)c2nc3ccccc3o2)cc1,31.6µM*,-3.1,-15.3%,1.4%,26.7µM*,-0.4%
O=C(NCc1ccccc1)c1nc(S(=O)(=O)Cc2ccccc2)ncc1Cl,u,x,-21.7%,1.0%,u,-0.8%
COc1ccccc1CNc1nc(C)c(C(=O)N(C)C)s1,u,0.1,-13.2%,0.0%,23.8µM*,0.6%
Nc1[nH]n(-c2ccccc2)c(=O)c1N=Nc1ccccc1,7.7%,1.3,-9.4%,x,-8.3%,4.3%
COc1cc(NC(=S)N2CCCC(CO)C2)cc(OC)c1 (centres undefined),6.9%,1.6,-4.3%,3.4%,21.2µM*,0.6%
Cc1noc(C)c1S(=O)(=O)N(CC(=O)Nc1ccc(F)cc1F)c1ccc(C(C)C)cc1,-10.6%,x,-25.9%,x,x,x
O=C(O)c1cc(O)c2c(c1)[C@@H]([C@H]1c3cc(C(=O)O)cc(O)c3C(=O)c3c(O[C@@H]4O[C@H](CO)[C@@H](O)[C@H](O)[C@H]4O)cccc31)c1cccc(OC3O[C@H](CO)[C@@H](O)[C@H](O)[C@H]3O)c1C2=O (some centres undefined),-29.3%,x,5.62µM*,x,0.844µM*,3.16µM*
COc1ccc(C(c2c(O)ccc3ccccc23)N2CCOCC2)c(OC)c1 (centres undefined),70.8µM*,3.1,-19.4%,7.2%,u,-14.1%
COc1cc(C(Nc2ccc3c(c2)OCO3)C(=O)NC2CCCCC2)cc(OC)c1OC (centres undefined),-13.9%,-21.2,-9.6%,-4.9%,-13.3%,0.8%
C=CC[C@H]1CC(Cc2ccccc2)=C[C@H](CC=C)N1,u,-0.7,-16.4%,1.8%,23.8µM*,-2.7%
COc1ccccc1N1CCN(C(=S)Nc2ccc(S(=O)(=O)N3CCOCC3)cc2)CC1,-1.4%,-7.4,-16.3%,-2.3%,-11.0%,-1.6%
O=C(CCCN1C(=O)c2ccccc2C1=O)Nc1ccc(Br)cn1,16.1%,1.6,-14.4%,1.3%,-1.6%,-1.6%
CN1CCN(c2ccc(S(=O)(=O)N3CCCCC3)cn2)CC1,9.4%,-2.0,-15.9%,-0.6%,1.5%,3.8%
S=C(NCc1ccccc1)N1CCn2cccc2C1c1ccncc1 (centres undefined),-14.3%,-0.7,u,9.3%,16.8µM*,-0.8%
COc1cc(-c2nnc(SCCOc3ccccc3)o2)cc(OC)c1OC,10.6%,x,-15.9%,x,x,x
Nc1ccc(N2CCCCC2)c2nonc12,20µM*,-53.2*,4.47µM*,6.8%,-28.0%,0.9%
CCCCn1c(=S)[nH]c2cc(S(=O)(=O)N3CCOCC3)ccc21,13.8%,x,-10.2%,x,3.3%,2.2%
SMILES,VDR inhibitor,Coupling enz,USP1-UAF1 inh,GALK inhibitor,PLK1 PBD block,USP2a block
[O-][N+](=Cc1ccccc1)c1ccc(Cl)cc1,u,x,-1.0%,x,21.2µM*,x
CC1=C(C)/C(=N/OC(=O)c2cccc([N+](=O)[O-])c2)C=CC1=O,7.3%,-8.5,-16.0%,-1.0%,4.23µM*,0.9%
Cc1ccccc1CC1(CO)CCCN(C(=O)c2ccc3ncccc3c2)C1 (centres undefined),39.8µM*,0.4,-19.9%,0.9%,2.67µM*,1.2%
COc1ccc(-c2nn3c(COc4ccccc4)nnc3s2)cc1OC,-3.4%,1.6,-3.7%,4.9%,u,-6.8%
Clc1cccc(-c2nnc3sc(-c4ccc5c(c4)OCO5)nn23)c1,x,2.6,x,0.4%,x,2.4%
O=C(CCCC(=O)OCC(=O)c1cccs1)Nc1ccc(Oc2ccccc2)cc1,-9.3%,-8.8,-21.5%,x,29.9µM*,-1.2%
CCOc1cccc2sc(NC(=O)CCS(=O)(=O)c3ccccc3)nc12,-2.2%,1.1,-2.6%,5.0%,-19.7%,-0.1%
Cc1ccc(CN(C)c2nc(-c3cccnc3)nc3ccccc23)o1,-18.3%,0.1,-6.3%,1.7%,-14.4%,0.9%
Cc1ccc(S(=O)(=O)Nc2ccc(O)c(Sc3ncn[nH]3)c2)cc1,2.9%,-9.8,u,8.8%,-6.7%,-0.4%
Cc1[nH]n(-c2ccccc2)c(=O)c1N=Nc1ccc2c(c1)OCCO2,-1.3%,-4.4,-14.1%,-2.0%,0.0%,-0.8%
O=[N+]([O-])C1=CC=C2C(=NC3(CCCCC3)N2O)C1=NCCc1ccccc1,-12.6%,-64.5*,-7.0%,0.0%,u,1.8%
Cc1ccc(-c2noc(COc3ccccc3C)n2)cc1,2.6%,0.3,-15.0%,-1.0%,-2.9%,-1.3%
COc1ccc2nc(SCC(=O)N3CCN(c4ccc(F)cc4)CC3)c(C#N)cc2c1,-7.8%,0.5,-0.6%,2.3%,2.99µM*,-7.8%
O=C(O)c1ccc(-n2cccc2/C=C2/SC(=O)N(CC(=O)N3CCCC3)C2=O)cc1,8.3%,-2.5,-14.5%,-6.4%,18.9µM*,0.5%
Cc1cc(C)nc(SSc2nc(C)cc(C)n2)n1,7.08µM*,0.9,-14.8%,-0.7%,1.89µM*,-1.0%
COC(=O)c1cccc(-n2c(C)cc(C=O)c2C)c1C,-15.4%,-0.9,-14.7%,3.2%,3.5%,0.4%
CCc1nnc(NS(=O)(=O)c2ccc(NC(=O)c3ccc([N+](=O)[O-])s3)cc2)s1,x,x,-15.9%,x,-18.5%,x
C=CCn1c(-c2cccn(Cc3cccc(Cl)c3)c2=O)n[nH]c1=S,-27.3%,1.6,-15.8%,1.7%,-8.8%,-0.6%
Nc1nc(N2CCN(C/C=C/c3ccccc3)CC2)nc2ccccc12,1.0%,4.1,-18.8%,0.5%,26.7µM*,-1.5%
COc1ccc(N(C(=O)CNC(=O)c2ccco2)C(C(=O)NCC2CCCO2)c2ccccc2)c(OC)c1 (centres undefined),0.0%,-3.2,-2.8%,-2.8%,-10.0%,2.6%
CC1CC(CC(=O)NNc2nc(-c3ccccc3)cs2)C(=O)O1 (centres undefined),0.4%,0.3,-23.4%,-1.9%,0.0%,1.0%
